# Inconclusive results are not listed. A call without a number means that no potency is given here. The source made the active and inactive calls. Calls follow the shape of the dose curve; as a rule, active = well fitted inhibition curve with a large enough effect; inconclusive = small, poorly fitted or top-dose-only effect; inactive = flat fitted curve, though single readings scatter.
# Columns and labels:
# Test in all cases: qHTS profiling for inhibitors of Plasmodium falciparum proliferation (AID 504749); also: nearly all actives have a fitted effect of over 60% in size
# Conditions in all cases: P. falciparum in erythrocytes, SYBR Green DNA, 72 h; series mostly up to 28.7 µM
# CP291 = system: CP291
# Procedure, shortened: (§1)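 In a 72 h erythrocytic culture (37 C, humidified, 5% CO2) at 2.5% hematocrit and 0.3% starting parasitemia, compounds were tested; SYBR Green I in detergent lysis buffer stained parasite DNA overnight.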
# CP297 = system: CP297
# Procedure, shortened: as §1
# CP305 = system: CP305
# Procedure, shortened: as §1
# CP315 = system: CP315
# Procedure, shortened: as §1
# CP325 = system: CP325
# Procedure, shortened: as §1
# CP329 = system: CP329
# Procedure, shortened: as §1
# CP335 = system: CP335
# Procedure, shortened: as §1
# DFO2036 = system: DFO2036
# Procedure, shortened: as §1
# DIV14 = system: DIV14
# Procedure, shortened: as §1
# DIV17 = system: DIV17
# Procedure, shortened: as §1
# DIV30 = system: DIV30
# Procedure, shortened: as §1
# Dd2 = system: Dd2
# Procedure, shortened: as §1
# ECU = system: ECU
# Procedure, shortened: as §1
# FAB9 = system: FAB9
# Procedure, shortened: as §1
# GB4 = system: GB4
# Procedure, shortened: as §1
# HB3 = system: HB3
# Procedure, shortened: as §1
# ICS = system: ICS
# Procedure, shortened: as §1
# JCK = system: JCK
# Procedure, shortened: as §1
# N140 = system: N140
# Procedure, shortened: as §1
# P93_24 = system: P93_24
# Procedure, shortened: as §1
# Potency is read from the fitted curve at half-maximal effect.
SMILES,Potency (CP291),Potency (CP297),Potency (CP305),Potency (CP315),Potency (CP325),Potency (CP329),Potency (CP335),Potency (DFO2036),Potency (DIV14),Potency (DIV17),Potency (DIV30),Potency (Dd2),Potency (ECU),Potency (FAB9),Potency (GB4),Potency (HB3),Potency (ICS),Potency (JCK),Potency (N140),Potency (P93_24)
NS(=O)(=O)c1cc2c(cc1Cl)NC(C1CC3C=CC1C3)NS2(=O)=O (configuration not stated),inactive,inactive,inactive,inactive,inactive,inactive,inactive,inactive,inactive,inactive,inactive,inactive,inactive,inactive,inactive,inactive,inactive,inactive,inactive,inactive
Cc1nnc(SCC2=C(C(=O)O)N3C(=O)[C@@H](NC(=O)Cn4cnnn4)[C@H]3SC2)s1,inactive,inactive,inactive,inactive,inactive,inactive,inactive,inactive,inactive,inactive,inactive,inactive,inactive,inactive,inactive,inactive,inactive,inactive,inactive,inactive
CN(C)C(=O)Oc1ccc[n+](C)c1,inactive,inactive,inactive,inactive,inactive,inactive,inactive,inactive,inactive,inactive,inactive,inactive,inactive,inactive,inactive,inactive,inactive,inactive,inactive,inactive
Cc1ccc(S(=O)(=O)NC(=O)NN2CCCCCC2)cc1,inactive,inactive,inactive,inactive,inactive,inactive,inactive,inactive,inactive,inactive,inactive,inactive,inactive,inactive,inactive,inactive,inactive,inactive,inactive,inactive
NC(=O)N1c2ccccc2C=Cc2ccccc21,inactive,inactive,inactive,inactive,inactive,inactive,inactive,inactive,inactive,inactive,inactive,inactive,inactive,inactive,inactive,inactive,inactive,inactive,inactive,inactive
CC(=O)OCC1=C(C(=O)O)N2C(=O)[C@@H](NC(=O)Cc3cccs3)[C@H]2SC1,inactive,inactive,inactive,inactive,inactive,inactive,inactive,inactive,inactive,inactive,inactive,inactive,inactive,inactive,inactive,inactive,inactive,inactive,inactive,inactive
CCCCCN(CCCCC)C(=O)C(CCC(=O)O)NC(=O)c1ccc(Cl)c(Cl)c1 (configuration not stated),inactive,inactive,inactive,inactive,inactive,inactive,inactive,inactive,inactive,inactive,inactive,inactive,inactive,inactive,inactive,inactive,inactive,inactive,inactive,inactive
C[N+](C)(C)CCCCCCCCCC[N+](C)(C)C,3.38 µM (active),4.78 µM (active),4.26 µM (active),4.26 µM (active),3.38 µM (active),3.38 µM (active),1.9 µM (active),4.47 µM (active),1.07 µM (active),1.69 µM (active),4.26 µM (active),3.16 µM (active),10 µM (active),5.01 µM (active),3.01 µM (active),1.58 µM (active),2.24 µM (active),11.2 µM (active),2.82 µM (active),2.51 µM (active)
NC(Cc1ccc(Cl)cc1)C(=O)O (configuration not stated),inactive,inactive,inactive,inactive,inactive,inactive,inactive,inactive,inactive,inactive,inactive,inactive,inactive,inactive,inactive,inactive,inactive,inactive,inactive,inactive
O=C(O)CN(CCOCCOCCN(CC(=O)O)CC(=O)O)CC(=O)O,inactive,inactive,inactive,inactive,inactive,inactive,inactive,inactive,inactive,inactive,inactive,inactive,inactive,inactive,inactive,inactive,inactive,inactive,inactive,inactive
FC(F)(F)c1ccccc1-n1ccnc1,inactive,inactive,inactive,inactive,inactive,inactive,inactive,inactive,inactive,inactive,inactive,inactive,inactive,inactive,inactive,inactive,inactive,inactive,inactive,inactive
CN(C)C(=O)Oc1cccc([N+](C)(C)C)c1,inactive,inactive,inactive,inactive,inactive,inactive,inactive,inactive,inactive,inactive,inactive,inactive,inactive,inactive,inactive,inactive,inactive,inactive,inactive,inactive
CSc1ccc(C(=O)c2[nH]c(=O)[nH]c2C)cc1,inactive,inactive,inactive,inactive,inactive,inactive,inactive,inactive,inactive,inactive,inactive,inactive,inactive,inactive,inactive,inactive,inactive,inactive,inactive,inactive
CN(C)CCOC(=O)COc1ccc(Cl)cc1,inactive,inactive,inactive,inactive,,inactive,inactive,inactive,,,inactive,inactive,inactive,inactive,inactive,inactive,inactive,inactive,inactive,inactive
CCn1cc(C(=O)O)c(=O)c2cc3c(cc21)OCO3,inactive,inactive,inactive,inactive,inactive,inactive,inactive,inactive,inactive,,inactive,inactive,inactive,inactive,inactive,inactive,inactive,inactive,inactive,inactive
CCNC(=O)N1CCN(CCCC(c2ccc(F)cc2)c2ccc(F)cc2)CC1,6.01 µM (active),6.01 µM (active),6.01 µM (active),6.75 µM (active),2.13 µM (active),,1.9 µM (active),2.51 µM (active),7.57 µM (active),13.5 µM (active),6.75 µM (active),2 µM (active),2.51 µM (active),3.98 µM (active),10.7 µM (active),4.47 µM (active),2.82 µM (active),10 µM (active),2.82 µM (active),2 µM (active)
OCCN1CCN(CCCN2c3ccccc3C=Cc3ccccc32)CC1,12 µM (active),12 µM (active),10.7 µM (active),,8.49 µM (active),,6.75 µM (active),11.2 µM (active),1.2 µM (active),1.69 µM (active),6.75 µM (active),4.47 µM (active),2.82 µM (active),,6.75 µM (active),8.91 µM (active),4.47 µM (active),,3.55 µM (active),7.94 µM (active)
CNC1(C)C2CCC(C2)C1(C)C (configuration not stated),inactive,inactive,inactive,inactive,inactive,inactive,,inactive,inactive,inactive,inactive,,inactive,inactive,10.7 µM (active),inactive,inactive,inactive,inactive,inactive
NCCCNCCSP(=O)(O)O,inactive,inactive,inactive,inactive,inactive,inactive,inactive,inactive,inactive,inactive,inactive,inactive,inactive,inactive,inactive,inactive,inactive,inactive,inactive,inactive
CN1CCN(CC(=O)N2c3ccccc3C(=O)Nc3cccnc32)CC1,inactive,,inactive,inactive,inactive,inactive,inactive,inactive,inactive,inactive,inactive,inactive,inactive,inactive,inactive,inactive,inactive,inactive,inactive,inactive
CC1=NS(=O)(=O)c2cc(Cl)ccc2N1,inactive,inactive,inactive,inactive,inactive,inactive,inactive,inactive,inactive,inactive,inactive,,inactive,inactive,inactive,,inactive,,inactive,
Cc1ccc(Cl)c(Nc2ccccc2C(=O)O)c1Cl,inactive,inactive,inactive,,inactive,inactive,inactive,inactive,inactive,inactive,inactive,inactive,inactive,inactive,inactive,inactive,inactive,inactive,inactive,inactive
CC(C(=O)O)c1ccc(CC2CCCC2=O)cc1 (configuration not stated),inactive,inactive,inactive,inactive,inactive,inactive,inactive,inactive,inactive,inactive,inactive,inactive,inactive,inactive,inactive,inactive,inactive,inactive,inactive,inactive
COC(=O)C1=C(C)NC(C)=C(C(=O)OC(C)(C)CN(C)CCC(c2ccccc2)c2ccccc2)C1c1cccc([N+](=O)[O-])c1 (configuration not stated),3.79 µM (active),3.79 µM (active),5.36 µM (active),4.26 µM (active),6.01 µM (active),3.79 µM (active),1.51 µM (active),3.55 µM (active),3.79 µM (active),3.38 µM (active),4.78 µM (active),2.24 µM (active),3.16 µM (active),,2.13 µM (active),3.16 µM (active),2 µM (active),,2.51 µM (active),2.51 µM (active)
O=C1CC2(CCCC2)CC(=O)N1CCCCN1CCN(c2ncccn2)CC1,inactive,inactive,inactive,inactive,inactive,inactive,inactive,inactive,,,inactive,inactive,,inactive,,inactive,inactive,inactive,inactive,inactive
C[n+]1cc2c3c(ccc2c2ccc4cc5c(cc4c21)OCO5)OCO3,inactive,inactive,,inactive,,inactive,inactive,inactive,,inactive,inactive,inactive,inactive,inactive,,inactive,inactive,inactive,inactive,inactive
CCCN(CCC)CCc1cccc2c1CC(=O)N2,inactive,inactive,inactive,inactive,inactive,inactive,,inactive,inactive,inactive,inactive,inactive,inactive,inactive,inactive,inactive,inactive,inactive,inactive,inactive

# — PubChem BioAssay (NCATS)
